Laboratory results reported in the supplement of paper PMC4466140.

Experiments:
Assay in all cases: SPOT peptide array binding signal intensity (averaged, normalized) (arbitrary units (background-subtracted, floor 0; scale differs between SH3 domains)); higher = stronger binding of the SH3 domain to the peptide
AgAbp1 = molecular target: AgAbp1
Method in brief: (§1)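 SH3 domains from four yeast species were expressed as GST fusions in E. coli BL21(DE3) and purified on glutathione Sepharose. Each was incubated at 10 μg/ml overnight at 4°C in TBS-based blocking buffer on cellulose membranes bearing synthetic 15-mer peptides, in which serines replaced cysteines. Bound protein was detected with anti-GST antibody, an HRP anti-mouse secondary and luminol, then imaged and quantified with Genespotter. The binding signal is the normalized, background-subtracted spot intensity averaged over replicates, in arbitrary units that are not the same from one domain to another.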

AgBbc1 = molecular target: AgBbc1
Method in brief: as §1

AgBem1-D1 = molecular target: AgBem1-D1
Method in brief: as §1

AgBzz1-D1 = molecular target: AgBzz1-D1
Method in brief: as §1

AgBzz1-D2 = molecular target: AgBzz1-D2
Method in brief: as §1

AgCyk3 = molecular target: AgCyk3
Method in brief: as §1

AgFus1 = molecular target: AgFus1
Method in brief: as §1

AgHof1 = molecular target: AgHof1
Method in brief: as §1

AgHse1 = molecular target: AgHse1
Method in brief: as §1

AgLsb1 = molecular target: AgLsb1
Method in brief: as §1

AgLsb4 = molecular target: AgLsb4
Method in brief: as §1

AgMyo5 = molecular target: AgMyo5
Method in brief: as §1

AgNbp2 = molecular target: AgNbp2
Method in brief: as §1

AgRvs167 = molecular target: AgRvs167
Method in brief: as §1

AgSho1 = molecular target: AgSho1
Method in brief: as §1

AgSla1-D1-D2 = molecular target: AgSla1-D1-D2
Method in brief: as §1

AgSla1-D3 = molecular target: AgSla1-D3
Method in brief: as §1

CaAbp1-D1 = molecular target: CaAbp1-D1
Method in brief: as §1

CaAbp1-D2 = molecular target: CaAbp1-D2
Method in brief: as §1

CaBbc1 = molecular target: CaBbc1
Method in brief: as §1

CaBem1-D1 = molecular target: CaBem1-D1
Method in brief: as §1

CaBzz1-D1 = molecular target: CaBzz1-D1
Method in brief: as §1

CaBzz1-D2 = molecular target: CaBzz1-D2
Method in brief: as §1

CaCyk3 = molecular target: CaCyk3
Method in brief: as §1

CaFus1 = molecular target: CaFus1
Method in brief: as §1

CaHof1 = molecular target: CaHof1
Method in brief: as §1

CaHse1 = molecular target: CaHse1
Method in brief: as §1

CaLsb1 = molecular target: CaLsb1
Method in brief: as §1

CaLsb4 = molecular target: CaLsb4
Method in brief: as §1

CaMyo5 = molecular target: CaMyo5
Method in brief: as §1

CaNbp2 = molecular target: CaNbp2
Method in brief: as §1

CaRvs167 = molecular target: CaRvs167
Method in brief: as §1

CaRvs167-3 = molecular target: CaRvs167-3
Method in brief: as §1

CaSho1 = molecular target: CaSho1
Method in brief: as §1

CaSla1-D1-D2 = molecular target: CaSla1-D1-D2
Method in brief: as §1

CaSla1-D3 = molecular target: CaSla1-D3
Method in brief: as §1

ScAbp1 = molecular target: ScAbp1
Method in brief: as §1

ScBbc1 = molecular target: ScBbc1
Method in brief: as §1

ScBem1-D1 = molecular target: ScBem1-D1
Method in brief: as §1

ScBzz1-D1 = molecular target: ScBzz1-D1
Method in brief: as §1

ScBzz1-D2 = molecular target: ScBzz1-D2
Method in brief: as §1

ScCyk3 = molecular target: ScCyk3
Method in brief: as §1

ScFus1 = molecular target: ScFus1
Method in brief: as §1

ScHof1 = molecular target: ScHof1
Method in brief: as §1

ScHse1 = molecular target: ScHse1
Method in brief: as §1

ScLsb1 = molecular target: ScLsb1
Method in brief: as §1

ScLsb2 = molecular target: ScLsb2
Method in brief: as §1

ScLsb3 = molecular target: ScLsb3
Method in brief: as §1

ScLsb4 = molecular target: ScLsb4
Method in brief: as §1

ScMyo3 = molecular target: ScMyo3
Method in brief: as §1

ScMyo5 = molecular target: ScMyo5
Method in brief: as §1

ScNbp2 = molecular target: ScNbp2
Method in brief: as §1

ScPex13 = molecular target: ScPex13
Method in brief: as §1

ScRvs167 = molecular target: ScRvs167
Method in brief: as §1

ScSho1 = molecular target: ScSho1
Method in brief: as §1

ScSla1-D1-D2 = molecular target: ScSla1-D1-D2
Method in brief: as §1

ScSla1-D3 = molecular target: ScSla1-D3
Method in brief: as §1

SpAbp1-D1 = molecular target: SpAbp1-D1
Method in brief: as §1

SpBbc1 = molecular target: SpBbc1
Method in brief: as §1

SpBzz1-D1 = molecular target: SpBzz1-D1
Method in brief: as §1

SpBzz1-D2 = molecular target: SpBzz1-D2
Method in brief: as §1

SpCyk3 = molecular target: SpCyk3
Method in brief: as §1

SpHof1 = molecular target: SpHof1
Method in brief: as §1

SpHof1-2 = molecular target: SpHof1-2
Method in brief: as §1

SpHof1-3 = molecular target: SpHof1-3
Method in brief: as §1

SpHse1 = molecular target: SpHse1
Method in brief: as §1

SpLsb1 = molecular target: SpLsb1
Method in brief: as §1

SpLsb4 = molecular target: SpLsb4
Method in brief: as §1

SpMyo1 = molecular target: SpMyo1
Method in brief: as §1

SpNbp2 = molecular target: SpNbp2
Method in brief: as §1

SpPex13 = molecular target: SpPex13
Method in brief: as §1

SpRvs167 = molecular target: SpRvs167
Method in brief: as §1

SpSla1-D1-D2 = molecular target: SpSla1-D1-D2
Method in brief: as §1

SpSla1-D3 = molecular target: SpSla1-D3
Method in brief: as §1

FTLPPPPPPPGLDEL
SPOT peptide array binding signal intensity (AgAbp1): ≤ 0
SPOT peptide array binding signal intensity (AgBbc1): ≤ 0
SPOT peptide array binding signal intensity (AgBem1-D1): ≤ 0
SPOT peptide array binding signal intensity (AgBzz1-D1): ≤ 0
SPOT peptide array binding signal intensity (AgBzz1-D2): 3
SPOT peptide array binding signal intensity (AgCyk3): ≤ 0
SPOT peptide array binding signal intensity (AgFus1): ≤ 0
SPOT peptide array binding signal intensity (AgHof1): 85.8
SPOT peptide array binding signal intensity (AgHse1): ≤ 0
SPOT peptide array binding signal intensity (AgLsb1): ≤ 0
SPOT peptide array binding signal intensity (AgLsb4): ≤ 0
SPOT peptide array binding signal intensity (AgMyo5): 1170
SPOT peptide array binding signal intensity (AgNbp2): ≤ 0
SPOT peptide array binding signal intensity (AgRvs167): 0.833
SPOT peptide array binding signal intensity (AgSho1): ≤ 0
SPOT peptide array binding signal intensity (AgSla1-D1-D2): 4
SPOT peptide array binding signal intensity (AgSla1-D3): ≤ 0
SPOT peptide array binding signal intensity (CaAbp1-D1): ≤ 0
SPOT peptide array binding signal intensity (CaAbp1-D2): ≤ 0
SPOT peptide array binding signal intensity (CaBbc1): ≤ 0
SPOT peptide array binding signal intensity (CaBem1-D1): ≤ 0
SPOT peptide array binding signal intensity (CaBzz1-D1): 491
SPOT peptide array binding signal intensity (CaBzz1-D2): 23
SPOT peptide array binding signal intensity (CaCyk3): ≤ 0
SPOT peptide array binding signal intensity (CaFus1): ≤ 0
SPOT peptide array binding signal intensity (CaHof1): 0.5
SPOT peptide array binding signal intensity (CaHse1): ≤ 0
SPOT peptide array binding signal intensity (CaLsb1): ≤ 0
SPOT peptide array binding signal intensity (CaLsb4): ≤ 0
SPOT peptide array binding signal intensity (CaMyo5): 33.8
SPOT peptide array binding signal intensity (CaNbp2): ≤ 0
SPOT peptide array binding signal intensity (CaRvs167): ≤ 0
SPOT peptide array binding signal intensity (CaRvs167-3): ≤ 0
SPOT peptide array binding signal intensity (CaSho1): ≤ 0
SPOT peptide array binding signal intensity (CaSla1-D1-D2): 7
SPOT peptide array binding signal intensity (CaSla1-D3): ≤ 0
SPOT peptide array binding signal intensity (ScAbp1): ≤ 0
SPOT peptide array binding signal intensity (ScBbc1): 2
SPOT peptide array binding signal intensity (ScBem1-D1): ≤ 0
SPOT peptide array binding signal intensity (ScBzz1-D1): 12
SPOT peptide array binding signal intensity (ScBzz1-D2): 0.5
SPOT peptide array binding signal intensity (ScCyk3): ≤ 0
SPOT peptide array binding signal intensity (ScFus1): ≤ 0
SPOT peptide array binding signal intensity (ScHof1): 204
SPOT peptide array binding signal intensity (ScHse1): ≤ 0
SPOT peptide array binding signal intensity (ScLsb1): 0.25
SPOT peptide array binding signal intensity (ScLsb2): ≤ 0
SPOT peptide array binding signal intensity (ScLsb3): ≤ 0
SPOT peptide array binding signal intensity (ScLsb4): ≤ 0
SPOT peptide array binding signal intensity (ScMyo3): 1360
SPOT peptide array binding signal intensity (ScMyo5): 1880
SPOT peptide array binding signal intensity (ScNbp2): 1
SPOT peptide array binding signal intensity (ScPex13): 1
SPOT peptide array binding signal intensity (ScRvs167): ≤ 0
SPOT peptide array binding signal intensity (ScSho1): ≤ 0
SPOT peptide array binding signal intensity (ScSla1-D1-D2): 4.5
SPOT peptide array binding signal intensity (ScSla1-D3): 1.5
SPOT peptide array binding signal intensity (SpAbp1-D1): ≤ 0
SPOT peptide array binding signal intensity (SpBbc1): ≤ 0
SPOT peptide array binding signal intensity (SpBzz1-D1): 1530

MTKTPETSPPKRPMG
SPOT peptide array binding signal intensity (AgAbp1): ≤ 0
SPOT peptide array binding signal intensity (AgBbc1): 5.25
SPOT peptide array binding signal intensity (AgBem1-D1): 66.5
SPOT peptide array binding signal intensity (AgBzz1-D1): 22
SPOT peptide array binding signal intensity (AgBzz1-D2): 11.5
SPOT peptide array binding signal intensity (AgCyk3): ≤ 0
SPOT peptide array binding signal intensity (AgFus1): ≤ 0
SPOT peptide array binding signal intensity (AgHof1): 7.25
SPOT peptide array binding signal intensity (AgHse1): ≤ 0
SPOT peptide array binding signal intensity (AgLsb1): 1
SPOT peptide array binding signal intensity (AgLsb4): 2
SPOT peptide array binding signal intensity (AgMyo5): 946
SPOT peptide array binding signal intensity (AgNbp2): 25
SPOT peptide array binding signal intensity (AgRvs167): 3.83
SPOT peptide array binding signal intensity (AgSho1): ≤ 0
SPOT peptide array binding signal intensity (AgSla1-D1-D2): 1
SPOT peptide array binding signal intensity (AgSla1-D3): ≤ 0
SPOT peptide array binding signal intensity (CaAbp1-D1): 36
SPOT peptide array binding signal intensity (CaAbp1-D2): 24
SPOT peptide array binding signal intensity (CaBbc1): 180
SPOT peptide array binding signal intensity (CaBem1-D1): 17
SPOT peptide array binding signal intensity (CaBzz1-D1): 30
SPOT peptide array binding signal intensity (CaBzz1-D2): 21
SPOT peptide array binding signal intensity (CaCyk3): 7.5
SPOT peptide array binding signal intensity (CaFus1): 55.5
SPOT peptide array binding signal intensity (CaHof1): 2
SPOT peptide array binding signal intensity (CaHse1): 1.25
SPOT peptide array binding signal intensity (CaLsb1): 0.5
SPOT peptide array binding signal intensity (CaLsb4): 77
SPOT peptide array binding signal intensity (CaMyo5): 87.2
SPOT peptide array binding signal intensity (CaNbp2): 40.5
SPOT peptide array binding signal intensity (CaRvs167): 17.8
SPOT peptide array binding signal intensity (CaRvs167-3): ≤ 0
SPOT peptide array binding signal intensity (CaSho1): 10.5
SPOT peptide array binding signal intensity (CaSla1-D1-D2): 210
SPOT peptide array binding signal intensity (CaSla1-D3): 106
SPOT peptide array binding signal intensity (ScAbp1): ≤ 0
SPOT peptide array binding signal intensity (ScBbc1): 0.5
SPOT peptide array binding signal intensity (ScBem1-D1): ≤ 0
SPOT peptide array binding signal intensity (ScBzz1-D1): 1
SPOT peptide array binding signal intensity (ScBzz1-D2): 6
SPOT peptide array binding signal intensity (ScCyk3): ≤ 0
SPOT peptide array binding signal intensity (ScFus1): ≤ 0
SPOT peptide array binding signal intensity (ScHof1): 1.25
SPOT peptide array binding signal intensity (ScHse1): 18.5
SPOT peptide array binding signal intensity (ScLsb1): 6.5
SPOT peptide array binding signal intensity (ScLsb2): 2.5
SPOT peptide array binding signal intensity (ScLsb3): 45.5
SPOT peptide array binding signal intensity (ScLsb4): 10
SPOT peptide array binding signal intensity (ScMyo3): 1860
SPOT peptide array binding signal intensity (ScMyo5): 462
SPOT peptide array binding signal intensity (ScNbp2): 25
SPOT peptide array binding signal intensity (ScPex13): 24.2
SPOT peptide array binding signal intensity (ScRvs167): 7.17
SPOT peptide array binding signal intensity (ScSho1): ≤ 0
SPOT peptide array binding signal intensity (ScSla1-D1-D2): 62.5
SPOT peptide array binding signal intensity (ScSla1-D3): 65.2
SPOT peptide array binding signal intensity (SpAbp1-D1): 3
SPOT peptide array binding signal intensity (SpBbc1): 0.5
SPOT peptide array binding signal intensity (SpBzz1-D1): 30.5
SPOT peptide array binding signal intensity (SpBzz1-D2): 1.25
SPOT peptide array binding signal intensity (SpCyk3): 1
SPOT peptide array binding signal intensity (SpHof1): 18.5
SPOT peptide array binding signal intensity (SpHof1-2): 18.2
SPOT peptide array binding signal intensity (SpHof1-3): ≤ 0
SPOT peptide array binding signal intensity (SpHse1): 13
SPOT peptide array binding signal intensity (SpLsb1): 2.5
SPOT peptide array binding signal intensity (SpLsb4): 285
SPOT peptide array binding signal intensity (SpMyo1): 446
SPOT peptide array binding signal intensity (SpNbp2): 5.5
SPOT peptide array binding signal intensity (SpPex13): ≤ 0
SPOT peptide array binding signal intensity (SpRvs167): 18.5
SPOT peptide array binding signal intensity (SpSla1-D1-D2): 4
SPOT peptide array binding signal intensity (SpSla1-D3): 17
